# Measured values published in PMC7862700, “An all-to-all approach to the identification of sequence-specific readers for epigenetic DNA modifications on cytosine”.
# Key:
# Test in all cases: DAPPL (digital affinity profiling via proximity ligation, sequencing); 10 mM Tris-HCl pH 7.5, 50 mM NaCl, 1 mM DTT, 4% glycerol, room temperature, 30 min; GST-TFs on glutathione beads, 16-mer random dsDNA library, 0.1% formaldehyde crosslink after washing; high values mean tight binding
# Details in all cases: protein: recombinant; tags: N-terminal GST; dsDNA, one strand shown
# FLI1 = biological target: T1, FLI1 (Homo sapiens, UniProt Q01543 1-452)
# T1 sequence: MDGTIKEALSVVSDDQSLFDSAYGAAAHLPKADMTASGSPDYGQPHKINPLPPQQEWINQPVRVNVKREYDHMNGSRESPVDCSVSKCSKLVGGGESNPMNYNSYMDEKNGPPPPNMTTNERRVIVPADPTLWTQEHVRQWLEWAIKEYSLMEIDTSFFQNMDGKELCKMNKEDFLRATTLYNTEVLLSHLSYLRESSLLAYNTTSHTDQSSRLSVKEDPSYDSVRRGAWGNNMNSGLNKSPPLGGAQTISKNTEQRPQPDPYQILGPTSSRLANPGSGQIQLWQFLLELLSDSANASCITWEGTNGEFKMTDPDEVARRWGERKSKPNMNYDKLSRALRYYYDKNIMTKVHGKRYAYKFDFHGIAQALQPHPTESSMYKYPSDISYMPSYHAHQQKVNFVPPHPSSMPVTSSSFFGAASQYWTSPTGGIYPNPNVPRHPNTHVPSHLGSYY
# Procedure, shortened: (§1)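 Human transcription factors were made in yeast as GST fusions, captured on glutathione beads and barcoded with DNA. With a tag-only sample included, the pool was incubated with 200 nmole of a random double-stranded 16-mer DNA library in Tris/NaCl/DTT/glycerol buffer at room temperature for 30 min, then crosslinked with 0.1% formaldehyde after washing, ligated by proximity, amplified and sequenced. For binding signal, each hexamer's read frequency for a factor is divided by its frequency for the tag-only sample.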
# ELK1 = biological target: T2, ELK1 (Homo sapiens, UniProt P19419 1-428)
# T2 sequence: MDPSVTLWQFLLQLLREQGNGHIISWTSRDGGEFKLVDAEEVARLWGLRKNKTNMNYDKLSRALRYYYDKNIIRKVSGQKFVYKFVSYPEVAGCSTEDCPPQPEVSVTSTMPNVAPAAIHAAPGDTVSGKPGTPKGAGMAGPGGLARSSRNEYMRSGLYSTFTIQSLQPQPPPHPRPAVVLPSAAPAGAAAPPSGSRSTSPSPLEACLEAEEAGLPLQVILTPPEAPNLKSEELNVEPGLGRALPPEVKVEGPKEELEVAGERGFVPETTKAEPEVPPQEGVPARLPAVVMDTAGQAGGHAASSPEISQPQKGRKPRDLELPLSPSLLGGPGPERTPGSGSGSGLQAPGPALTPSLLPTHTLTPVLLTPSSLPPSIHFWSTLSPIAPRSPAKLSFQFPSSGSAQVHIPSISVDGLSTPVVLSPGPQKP
# Procedure, shortened: as §1
# GABPA = biological target: T3, GABPA (Homo sapiens, UniProt Q06546 1-454)
# T3 sequence: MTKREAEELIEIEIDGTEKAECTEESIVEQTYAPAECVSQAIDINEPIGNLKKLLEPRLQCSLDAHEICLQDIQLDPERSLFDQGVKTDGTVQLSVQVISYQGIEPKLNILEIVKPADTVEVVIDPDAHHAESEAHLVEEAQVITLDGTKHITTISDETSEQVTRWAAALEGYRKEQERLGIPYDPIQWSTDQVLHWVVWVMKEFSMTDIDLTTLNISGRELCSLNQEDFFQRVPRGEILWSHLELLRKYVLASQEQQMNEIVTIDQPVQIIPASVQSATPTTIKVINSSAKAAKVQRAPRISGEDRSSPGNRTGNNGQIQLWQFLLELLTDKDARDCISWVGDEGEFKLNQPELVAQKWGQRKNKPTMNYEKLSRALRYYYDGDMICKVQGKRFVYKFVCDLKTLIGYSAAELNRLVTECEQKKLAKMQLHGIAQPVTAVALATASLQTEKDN
# Procedure, shortened: as §1
# ERG = biological target: T4, ERG (Homo sapiens, UniProt P11308 1-479)
# T4 sequence: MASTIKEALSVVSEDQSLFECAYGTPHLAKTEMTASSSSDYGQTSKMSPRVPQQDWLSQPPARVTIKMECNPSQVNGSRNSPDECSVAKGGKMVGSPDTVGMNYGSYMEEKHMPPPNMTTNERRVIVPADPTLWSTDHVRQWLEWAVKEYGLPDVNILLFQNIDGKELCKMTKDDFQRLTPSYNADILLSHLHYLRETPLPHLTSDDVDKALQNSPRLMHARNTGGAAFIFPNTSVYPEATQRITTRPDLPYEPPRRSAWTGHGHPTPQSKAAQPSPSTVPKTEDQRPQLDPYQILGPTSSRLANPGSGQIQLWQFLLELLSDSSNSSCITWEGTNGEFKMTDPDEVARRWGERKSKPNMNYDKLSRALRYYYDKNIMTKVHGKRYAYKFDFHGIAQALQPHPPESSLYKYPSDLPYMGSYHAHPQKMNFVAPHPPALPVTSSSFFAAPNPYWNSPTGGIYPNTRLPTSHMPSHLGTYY
# Procedure, shortened: as §1
# ELF1 = ELF1 (Homo sapiens, UniProt P32519 1-619)
# Sequence of ELF1 (P32519 whole entry): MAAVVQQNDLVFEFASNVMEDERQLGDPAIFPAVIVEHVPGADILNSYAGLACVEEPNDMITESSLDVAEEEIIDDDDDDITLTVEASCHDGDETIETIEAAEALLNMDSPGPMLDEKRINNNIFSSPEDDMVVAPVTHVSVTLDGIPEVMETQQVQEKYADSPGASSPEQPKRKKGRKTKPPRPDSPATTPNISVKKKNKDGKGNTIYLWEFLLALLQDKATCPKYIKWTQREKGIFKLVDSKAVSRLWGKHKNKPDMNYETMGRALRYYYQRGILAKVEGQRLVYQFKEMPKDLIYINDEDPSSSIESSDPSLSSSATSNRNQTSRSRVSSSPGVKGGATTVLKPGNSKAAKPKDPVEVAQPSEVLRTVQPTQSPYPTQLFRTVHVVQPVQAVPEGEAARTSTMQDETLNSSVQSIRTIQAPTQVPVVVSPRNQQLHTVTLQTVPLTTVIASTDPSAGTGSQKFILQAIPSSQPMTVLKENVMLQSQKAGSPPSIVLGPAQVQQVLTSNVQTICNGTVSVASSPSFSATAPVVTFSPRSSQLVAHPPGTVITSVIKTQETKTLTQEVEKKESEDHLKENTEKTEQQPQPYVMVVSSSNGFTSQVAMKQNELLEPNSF
# Procedure, shortened: as §1
# EHF = biological target: T5, EHF (Homo sapiens, UniProt Q9NZC4 1-300)
# T5 sequence: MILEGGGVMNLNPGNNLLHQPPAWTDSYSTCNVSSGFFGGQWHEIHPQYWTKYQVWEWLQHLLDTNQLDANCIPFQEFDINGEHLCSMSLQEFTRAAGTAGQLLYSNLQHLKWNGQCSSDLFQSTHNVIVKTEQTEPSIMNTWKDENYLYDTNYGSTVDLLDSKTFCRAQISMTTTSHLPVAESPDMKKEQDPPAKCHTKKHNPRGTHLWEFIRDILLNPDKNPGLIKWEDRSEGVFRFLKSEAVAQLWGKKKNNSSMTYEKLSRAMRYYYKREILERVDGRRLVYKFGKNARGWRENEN
# Procedure, shortened: as §1
# SPI1 = SPI1 (Homo sapiens, UniProt P17947 1-270)
# Procedure, shortened: as §1
# SPIB = SPIB (Homo sapiens, UniProt Q01892 1-262)
# Sequence of SPIB (Q01892 whole entry): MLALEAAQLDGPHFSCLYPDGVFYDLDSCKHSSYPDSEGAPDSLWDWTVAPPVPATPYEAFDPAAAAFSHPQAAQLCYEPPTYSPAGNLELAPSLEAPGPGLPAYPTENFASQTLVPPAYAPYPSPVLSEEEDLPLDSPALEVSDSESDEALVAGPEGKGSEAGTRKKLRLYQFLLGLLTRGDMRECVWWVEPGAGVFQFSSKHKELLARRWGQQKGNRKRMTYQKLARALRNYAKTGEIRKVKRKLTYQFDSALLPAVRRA
# Procedure, shortened: as §1
# FEV = biological target: T6, FEV (Homo sapiens, UniProt Q99581 1-238)
# T6 sequence: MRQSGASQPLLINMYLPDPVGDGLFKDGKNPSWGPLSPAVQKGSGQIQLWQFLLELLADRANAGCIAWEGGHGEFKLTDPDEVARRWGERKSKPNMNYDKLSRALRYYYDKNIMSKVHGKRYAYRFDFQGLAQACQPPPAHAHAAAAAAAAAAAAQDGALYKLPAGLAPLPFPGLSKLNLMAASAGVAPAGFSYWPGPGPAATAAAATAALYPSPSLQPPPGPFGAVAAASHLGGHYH
# Procedure, shortened: as §1
sequence,measurement,setting,value
TAGATT,binding signal,FLI1,"1.17 fold enrichment (6-mer frequency, TF over GST control)"
same,binding signal,ELK1,"1.2 fold enrichment (6-mer frequency, TF over GST control)"
same,binding signal,GABPA,"1.18 fold enrichment (6-mer frequency, TF over GST control)"
same,binding signal,ERG,"1.2 fold enrichment (6-mer frequency, TF over GST control)"
same,binding signal,ELF1,"1.17 fold enrichment (6-mer frequency, TF over GST control)"
same,binding signal,EHF,"1.24 fold enrichment (6-mer frequency, TF over GST control)"
same,binding signal,SPI1,"1.16 fold enrichment (6-mer frequency, TF over GST control)"
same,binding signal,SPIB,"1.24 fold enrichment (6-mer frequency, TF over GST control)"
same,binding signal,FEV,"1.14 fold enrichment (6-mer frequency, TF over GST control)"
